Source: PubChem BioAssay
Calls of active or inactive are those of the source.

Tests used:
[1] = test system: PRMT1 (protein arginine N-methyltransferase 1); assay: small molecules binding arginine methyltransferase PRMT1 – biochemical, small-molecule microarray, 635 nm fluorescence, primary screen (AID 1088); conditions: higher = more signal;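 note: binding of Prmt1 protein to compounds spotted on small-molecule microarray slides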
[2] = growth effects on S. cerevisiae YJM789 – YJM789 clinical isolate, OD600, 24 h, basal, primary screen (AID 1089); conditions: higher = more signal, called active from +8 up or from −8 down;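 note: growth of clinical yeast isolate S. cerevisiae YJM 789 seeded 1000 cells per well; test concentration not given here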
[3] = S. pombe growth modifiers, basal conditions – strain 972, OD600, 24 h, no modulator, primary screen (AID 1090);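 note: basal condition with compound alone and no growth modifier present; test concentration not given here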; conditions: S. pombe 972 growth, higher = more signal, called active from +8 up or from −8 down
[4] = budding yeast growth modifiers under rapamycin – strain BY4716, OD600, 96 h, primary screen (AID 1091); note: test concentration not given here; conditions: S. cerevisiae BY4716 + rapamycin, higher = more signal, called active from +8 up or from −8 down
[5] = molecular target: Torsin-1A-interacting protein 2 (Homo sapiens) (UniProt Q8NFQ8); assay: small molecules binding lysate-expressed LULL1 – cell lysate, human LULL1 lysate, 635/667 nm fluorescence, primary screen (AID 1092); conditions: small-molecule microarray, hLULL1 lysate binding, 635 nm fluorescence; higher = more signal;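 note: probe is lysate of COS7 cells overexpressing human LULL1; score merges per-feature 667 nm fluorescence with signal-to-noise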
[6] = optical density change of DRC41 E. coli – strain DRC41, OD650, 24 h, E. coli filamentation project, primary screen (AID 1093);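 note: MC1000 strain lacking acrAB efflux and sulA so SOS filamentation is blocked; test concentration not given here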; conditions: E. coli DRC41 growth, higher = more signal, called active from +8 up or from −8 down
[7] = probe aLefty2 binding to arrayed compounds – biochemical, biotinylated probe, 635/667 nm fluorescence, primary screen (AID 1094); conditions: small-molecule microarray, higher = more signal;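 note: score merges spot fluorescence near 667 nm with spot signal-to-noise ratio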
[8] = test system: Noggin (protein binding on small-molecule microarray); assay: small molecules binding Noggin protein – biochemical, 635/667 nm fluorescence, primary screen (AID 1095); conditions: 635 nm fluorescence, higher = more signal;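 note: score merges 667 nm feature fluorescence with signal to noise over triplicate slides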
[9] = molecular target: Neurogenic locus notch homolog protein 3 (Homo sapiens) (UniProt Q9UM47); assay: small molecules binding NOTCH3 protein – biochemical, 635/667 nm fluorescence, primary screen (AID 1096); conditions: small-molecule microarray, 635 nm fluorescence, higher = more signal
[10] = probe aEGFR binding to arrayed compounds – biochemical, biotinylated probe, 635/667 nm fluorescence, primary screen (AID 1097); conditions: small-molecule microarray, higher = more signal;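 note: probe is a biotinylated anti-EGFR antibody binding compounds printed on slides; score combines fluorescence near 667 nm and signal to noise of each spot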
[11] = test system: Plasmodium falciparum Sir2 (PF13_0152, Sir2A); assay: Plasmodium falciparum Sir2A binding compounds – biochemical, small-molecule microarray, 635 nm fluorescence, primary screen (AID 1098); conditions: fluorescence 635 nm, higher = more signal;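 note: score merges spot fluorescence intensity with its signal-to-noise ratio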
[12] = probe aDKK1 binding to arrayed compounds – biochemical, biotinylated probe, 635/667 nm fluorescence, primary screen (AID 1099); conditions: small-molecule microarray, higher = more signal;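 note: score merges 667nm spot fluorescence with signal to noise across triplicate slides; reference of the scale not given here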
[13] = probe aCHRDL2 binding to arrayed compounds – biochemical, biotinylated probe, 635/667 nm fluorescence, primary screen (AID 1100); conditions: small-molecule microarray, higher = more signal
[14] = change in splice reporter luminescence, either direction, cell-based, HEK293, spliceosome inhibition project, primary screen (AID 1101); conditions: HEK293 splicing luciferase reporter, 24 h, higher = more signal, called active from +8 up or from −8 down;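 note: HEK293 cells carrying a splicing-competent luciferase reporter gene; test concentration not given here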
[15] = molecular target: Fibroblast growth factor 10 (Homo sapiens) (UniProt O15520); assay: compounds binding fibroblast growth factor 10 – biochemical, small-molecule microarray, 635 nm fluorescence, primary screen (AID 1102); conditions: FGF10 binding, fluorescence 635 nm, higher = more signal
[16] = test system: glycogen synthase kinase-3 (GSK3A per assay name; protocol says GSK3B); assay: compounds binding glycogen synthase kinase-3 – biochemical, small-molecule microarray, 635 nm fluorescence, GSK3A, primary screen (AID 1103); conditions: fluorescence 635 nm, higher = more signal; note: the record names both GSK3A and GSK3B
[17] = molecular target: Epidermal growth factor receptor (Homo sapiens) (UniProt P00533); assay: compounds binding epidermal growth factor receptor – biochemical, small-molecule microarray, 635 nm fluorescence, primary screen (AID 1104); conditions: EGFR binding, higher = more signal;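 note: score merges 667 nm emission intensity with spot signal to noise over triplicate slides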
[18] = molecular target: Follistatin-related protein 3 (Homo sapiens) (UniProt O95633); assay: compounds binding follistatin-related protein 3 – biochemical, small-molecule microarray, 635 nm fluorescence, primary screen (AID 1105); conditions: FSTL3 binding, higher = more signal;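 note: score merges emission near 667 nm and signal to noise per printed spot across three slides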
[19] = molecular target: Dickkopf-related protein 1 (Homo sapiens) (UniProt O94907); assay: small molecules binding DKK1 protein – biochemical, small-molecule microarray, 635 nm fluorescence scan, primary screen (AID 1106); conditions: higher = more signal;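 note: score merges emission near 667 nm with signal to noise over three replicate slides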
[20] = test system: Inhibin beta A chain (activin A); assay: small molecules binding activin A – biochemical, small-molecule microarray, 635 nm fluorescence scan, primary screen (AID 1107); conditions: INHBA, higher = more signal;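 note: mouse activin A protein probed at 4.33 µg/mL on printed slides; score merges bound-protein fluorescence near 667 nm with spot signal-to-noise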

Epidermal growth factor receptor (Homo sapiens), sequence (P00533 whole entry, looked up): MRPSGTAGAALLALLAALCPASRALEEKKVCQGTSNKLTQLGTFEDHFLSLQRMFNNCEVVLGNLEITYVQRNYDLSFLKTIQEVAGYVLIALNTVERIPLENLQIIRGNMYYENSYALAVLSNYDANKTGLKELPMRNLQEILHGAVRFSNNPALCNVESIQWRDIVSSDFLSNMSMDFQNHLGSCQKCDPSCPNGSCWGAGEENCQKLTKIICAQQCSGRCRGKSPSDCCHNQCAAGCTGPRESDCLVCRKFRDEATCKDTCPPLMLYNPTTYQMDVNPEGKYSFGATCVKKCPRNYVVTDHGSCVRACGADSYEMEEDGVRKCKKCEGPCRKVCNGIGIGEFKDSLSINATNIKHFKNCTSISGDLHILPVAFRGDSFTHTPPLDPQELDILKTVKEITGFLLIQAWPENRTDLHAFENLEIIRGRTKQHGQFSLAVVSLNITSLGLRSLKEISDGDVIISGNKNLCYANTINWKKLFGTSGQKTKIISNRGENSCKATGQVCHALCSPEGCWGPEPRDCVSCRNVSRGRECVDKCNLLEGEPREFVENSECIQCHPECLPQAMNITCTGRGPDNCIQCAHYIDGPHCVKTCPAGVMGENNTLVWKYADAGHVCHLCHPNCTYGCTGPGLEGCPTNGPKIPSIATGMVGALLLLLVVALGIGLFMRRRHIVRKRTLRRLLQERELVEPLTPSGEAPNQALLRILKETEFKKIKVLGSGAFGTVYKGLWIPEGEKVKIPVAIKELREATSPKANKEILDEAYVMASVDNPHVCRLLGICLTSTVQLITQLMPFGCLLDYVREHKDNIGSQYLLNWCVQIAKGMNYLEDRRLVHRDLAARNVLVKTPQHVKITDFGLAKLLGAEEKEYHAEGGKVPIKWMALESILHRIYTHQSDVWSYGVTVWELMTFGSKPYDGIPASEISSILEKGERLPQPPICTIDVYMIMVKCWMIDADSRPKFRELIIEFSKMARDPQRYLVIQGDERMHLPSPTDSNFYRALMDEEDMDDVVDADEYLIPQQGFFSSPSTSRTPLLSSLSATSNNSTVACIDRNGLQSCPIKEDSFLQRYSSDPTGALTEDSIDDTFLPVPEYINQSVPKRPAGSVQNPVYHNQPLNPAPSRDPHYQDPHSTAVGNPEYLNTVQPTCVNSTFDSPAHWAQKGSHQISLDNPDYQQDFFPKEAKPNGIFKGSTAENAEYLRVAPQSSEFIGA
Dickkopf-related protein 1 (Homo sapiens), sequence (O94907 whole entry, looked up): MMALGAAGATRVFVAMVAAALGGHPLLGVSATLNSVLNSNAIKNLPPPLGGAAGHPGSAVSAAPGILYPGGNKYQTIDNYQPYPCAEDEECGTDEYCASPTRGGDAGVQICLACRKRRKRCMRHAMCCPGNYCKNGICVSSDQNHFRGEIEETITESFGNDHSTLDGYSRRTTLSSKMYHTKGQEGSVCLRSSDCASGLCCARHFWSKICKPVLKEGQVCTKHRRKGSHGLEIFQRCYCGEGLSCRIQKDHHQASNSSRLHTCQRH
Torsin-1A-interacting protein 2 (Homo sapiens), sequence (Q8NFQ8 whole entry, looked up): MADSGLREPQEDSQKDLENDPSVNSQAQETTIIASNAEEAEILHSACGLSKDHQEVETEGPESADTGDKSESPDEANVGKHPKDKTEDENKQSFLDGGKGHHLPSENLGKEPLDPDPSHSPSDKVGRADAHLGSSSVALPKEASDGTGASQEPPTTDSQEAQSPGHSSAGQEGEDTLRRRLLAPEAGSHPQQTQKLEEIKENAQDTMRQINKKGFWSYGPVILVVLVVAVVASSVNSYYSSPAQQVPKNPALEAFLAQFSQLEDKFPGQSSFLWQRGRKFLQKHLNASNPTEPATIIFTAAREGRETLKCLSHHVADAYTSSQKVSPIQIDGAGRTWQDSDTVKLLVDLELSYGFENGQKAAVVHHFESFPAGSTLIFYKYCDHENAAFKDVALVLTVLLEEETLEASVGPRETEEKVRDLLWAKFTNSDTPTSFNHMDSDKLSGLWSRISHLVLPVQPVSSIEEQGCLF
Follistatin-related protein 3 (Homo sapiens), sequence (O95633 whole entry, looked up): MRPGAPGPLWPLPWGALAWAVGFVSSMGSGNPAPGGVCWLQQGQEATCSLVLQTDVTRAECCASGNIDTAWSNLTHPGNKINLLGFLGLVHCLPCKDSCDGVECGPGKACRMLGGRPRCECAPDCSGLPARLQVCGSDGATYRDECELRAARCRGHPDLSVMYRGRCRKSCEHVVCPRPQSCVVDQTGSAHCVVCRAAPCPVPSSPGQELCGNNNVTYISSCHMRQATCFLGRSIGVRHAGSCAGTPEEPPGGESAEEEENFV
Neurogenic locus notch homolog protein 3 (Homo sapiens), sequence (Q9UM47 whole entry, looked up): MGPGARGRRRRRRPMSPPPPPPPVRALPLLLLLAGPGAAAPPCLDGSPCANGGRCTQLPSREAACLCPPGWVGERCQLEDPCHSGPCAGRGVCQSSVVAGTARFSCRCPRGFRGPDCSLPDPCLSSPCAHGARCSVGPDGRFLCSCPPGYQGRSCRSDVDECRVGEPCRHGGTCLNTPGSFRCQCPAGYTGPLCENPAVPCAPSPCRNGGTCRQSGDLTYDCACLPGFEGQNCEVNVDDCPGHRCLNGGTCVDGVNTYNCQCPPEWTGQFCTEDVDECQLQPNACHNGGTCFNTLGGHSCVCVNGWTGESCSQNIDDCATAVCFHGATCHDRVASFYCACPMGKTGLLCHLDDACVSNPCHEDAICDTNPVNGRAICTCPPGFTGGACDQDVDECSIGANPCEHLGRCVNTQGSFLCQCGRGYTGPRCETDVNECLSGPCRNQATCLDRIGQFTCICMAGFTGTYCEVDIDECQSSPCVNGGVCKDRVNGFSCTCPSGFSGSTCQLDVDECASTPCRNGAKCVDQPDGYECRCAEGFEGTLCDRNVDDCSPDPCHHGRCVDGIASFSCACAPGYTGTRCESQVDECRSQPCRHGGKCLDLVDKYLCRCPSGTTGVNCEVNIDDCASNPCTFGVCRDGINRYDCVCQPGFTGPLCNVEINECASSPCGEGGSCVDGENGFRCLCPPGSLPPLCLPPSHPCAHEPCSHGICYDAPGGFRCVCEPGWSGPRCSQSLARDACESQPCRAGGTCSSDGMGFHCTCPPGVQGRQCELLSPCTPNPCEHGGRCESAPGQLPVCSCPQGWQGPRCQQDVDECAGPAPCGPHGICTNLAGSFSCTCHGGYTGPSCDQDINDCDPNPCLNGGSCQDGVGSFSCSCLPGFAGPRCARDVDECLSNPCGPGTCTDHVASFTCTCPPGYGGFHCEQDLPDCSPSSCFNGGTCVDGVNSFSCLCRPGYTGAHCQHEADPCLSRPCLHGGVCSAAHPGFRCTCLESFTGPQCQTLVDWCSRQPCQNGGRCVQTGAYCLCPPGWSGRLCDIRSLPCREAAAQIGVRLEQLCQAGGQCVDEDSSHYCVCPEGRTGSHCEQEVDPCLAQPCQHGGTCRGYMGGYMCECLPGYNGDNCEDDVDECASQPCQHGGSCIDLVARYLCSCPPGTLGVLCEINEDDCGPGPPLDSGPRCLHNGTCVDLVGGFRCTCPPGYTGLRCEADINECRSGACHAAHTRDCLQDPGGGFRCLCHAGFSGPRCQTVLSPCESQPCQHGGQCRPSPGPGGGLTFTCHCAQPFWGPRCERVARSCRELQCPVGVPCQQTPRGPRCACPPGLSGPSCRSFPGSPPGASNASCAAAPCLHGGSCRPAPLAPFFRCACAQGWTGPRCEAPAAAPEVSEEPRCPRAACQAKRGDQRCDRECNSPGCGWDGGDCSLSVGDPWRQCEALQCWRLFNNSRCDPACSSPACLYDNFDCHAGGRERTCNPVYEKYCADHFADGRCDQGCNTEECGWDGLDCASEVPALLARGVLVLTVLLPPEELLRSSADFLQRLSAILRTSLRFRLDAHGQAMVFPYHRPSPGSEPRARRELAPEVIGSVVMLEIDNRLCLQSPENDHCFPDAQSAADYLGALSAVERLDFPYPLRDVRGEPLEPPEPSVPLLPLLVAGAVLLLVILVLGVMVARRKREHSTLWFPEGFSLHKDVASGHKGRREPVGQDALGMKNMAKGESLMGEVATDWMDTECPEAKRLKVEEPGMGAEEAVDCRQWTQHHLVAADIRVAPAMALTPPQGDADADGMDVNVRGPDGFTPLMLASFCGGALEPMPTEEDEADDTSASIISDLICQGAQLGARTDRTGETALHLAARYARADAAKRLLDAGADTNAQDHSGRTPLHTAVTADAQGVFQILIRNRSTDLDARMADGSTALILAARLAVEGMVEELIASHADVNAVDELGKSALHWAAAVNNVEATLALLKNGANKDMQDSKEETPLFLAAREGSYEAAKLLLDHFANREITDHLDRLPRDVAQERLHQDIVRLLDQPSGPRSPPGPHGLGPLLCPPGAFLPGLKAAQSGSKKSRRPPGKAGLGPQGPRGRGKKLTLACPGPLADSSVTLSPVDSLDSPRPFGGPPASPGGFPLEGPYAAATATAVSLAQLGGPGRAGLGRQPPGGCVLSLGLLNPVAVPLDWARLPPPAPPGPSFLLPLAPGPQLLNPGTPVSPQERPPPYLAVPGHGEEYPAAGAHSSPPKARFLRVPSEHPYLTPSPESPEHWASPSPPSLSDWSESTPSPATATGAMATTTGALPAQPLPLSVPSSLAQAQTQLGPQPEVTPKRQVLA
Fibroblast growth factor 10 (Homo sapiens), sequence (O15520 whole entry, looked up): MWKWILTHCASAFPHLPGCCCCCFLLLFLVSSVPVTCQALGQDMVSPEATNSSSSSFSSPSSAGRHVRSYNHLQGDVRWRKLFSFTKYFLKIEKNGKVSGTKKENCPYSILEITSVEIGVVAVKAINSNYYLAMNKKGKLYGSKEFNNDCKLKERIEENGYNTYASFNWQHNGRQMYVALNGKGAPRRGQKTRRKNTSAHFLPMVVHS

| SMILES | composite z-score [1] | z-score [2] | z-score [3] | z-score [4] | composite z-score [5] | z-score [6] | composite z-score [7] | composite z-score [8] | composite z-score [9] | composite z-score [10] | composite z-score [11] | composite z-score [12] | composite z-score [13] | z-score [14] | composite z-score [15] | composite z-score [16] | composite z-score [17] | composite z-score [18] | composite z-score [19] | composite z-score [20] |
| --- | --- | --- | --- | --- | --- | --- | --- | --- | --- | --- | --- | --- | --- | --- | --- | --- | --- | --- | --- | --- |
| CCOC(=O)[C@H](CC(C)C)NC(=O)CCC1CC(OC(=O)NCc2ccc3c(c2)OCO3)CC2(CCCC(COC(=O)NCCOc3ccccc3)O2)O1 (stereo not given in full) | 1.17 | -0.337 (inactive) | 0.774 (inactive) | -0.211 (inactive) | 1.68 | 0.097 (inactive) | -0.0928 | 0.878 | 1.11 | -0.013 | 0.543 | 0.0931 | -0.537 | -0.149 (inactive) | 0.866 | 0.994 | 0.224 | 1.22 | 0.826 | 0.267 |
| CCc1cc2c(nc1CC)CCN(CCC(C)=NOCC[C@@H]1C=C[C@H](OC(C)=O)[C@@H](COC(C)=O)O1)C2 | 1.54 | -0.391 (inactive) | 0.591 (inactive) | 0.521 (inactive) | 0.796 | 0.956 (inactive) | 0.251 | 1.21 | 0.546 | 0.0579 | 1.05 | 0.0092 | 0.343 | 0.192 (inactive) | -0.0488 | 0.459 | 0.789 | 0.332 | 0.301 | 1.29 |
| CC(CCC(=O)OC[C@H]1O[C@H](C#Cc2ccccc2)C=C[C@@H]1Oc1ccc(C)cc1)=NOC(C)CN1CCCc2nc(C)c(C)cc21 (stereo not given in full) | 1.33 | 2.01 (inactive) | -1.77 (inactive) | -0.49 (inactive) | 1.5 | 0.915 (inactive) | -0.0849 | 0.538 | 0.894 | -0.0267 | 0.839 | -0.143 | -0.35 | 0.00662 (inactive) | 0.732 | 0.727 | 0.335 | 0.694 | 0.397 | 0.531 |
| CCOC(=O)[C@H](Cc1ccccc1)NC(=O)CCC1CC(OC(=O)NCc2ccc3c(c2)OCO3)CC2(CCCC(COC(=O)NCCOC)O2)O1 (stereo not given in full) | 1.56 | -0.439 (inactive) | -0.25 (inactive) | -0.364 (inactive) | 2.34 | -0.141 (inactive) | -0.166 | 0.884 | 1.05 | 0.0059 | 0.857 | -0.219 | -0.49 | -0.991 (inactive) | 1.28 | 1.2 | 0.584 | 1.01 | 0.437 | -0.169 |
| CC(C)(C)N1C(=O)[C@H]2[C@H]3[C@H](O)[C@H](O)CC(=NNC(=O)OCc4ccccc4)[C@H]3CC[C@H]2C1=O | 1.3 | 0.272 (inactive) | -1.49 (inactive) | -0.391 (inactive) | 1.39 | 0.0955 (inactive) | -0.191 | 0.683 | 0.4 | -0.0051 | -0.195 | 0.0773 | -0.525 | -0.422 (inactive) | 0.72 | 0.792 | 0.208 | 0.889 | 0.608 | -1.06 |
| CC(C)=CCCC(C)=CCON=C1C[C@@H](O)[C@@H](O)[C@@H]2[C@@H]3C(=O)N(C4CCCCC4)C(=O)[C@@H]3CC[C@H]12 | 1.52 | 0.194 (inactive) | -0.312 (inactive) | -0.382 (inactive) | 0.341 | 0.474 (inactive) | -0.0575 | 1.07 | 0.789 | 0.0065 | 0.475 | -0.107 | -0.304 | -0.693 (inactive) | 0.785 | 0.701 | 0.513 | 1.11 | 0.873 | 0.644 |
| CCO[C@H](c1cc(OC)cc([N+](=O)[O-])c1OC)[C@H](C)[C@@H](OC)[C@H](C)C=CCC(=O)OC | 0.836 | 0.443 (inactive) | -0.463 (inactive) | -0.604 (inactive) | 0.945 | -0.466 (inactive) | 0.0632 | -0.0645 | 1.06 | -0.0069 | 0.535 | 0.481 | -0.133 | -0.188 (inactive) | 0.278 | 0.188 | 0.835 | 0.723 | -0.359 | -0.334 |
| COc1ccc(O[C@H]2C=C[C@@H](c3ccccc3)O[C@@H]2CO)cc1 | 0.018 | 0.711 (inactive) | -1.27 (inactive) | -1.02 (inactive) | 0.0141 | 0.299 (inactive) | -0.0603 | 0.14 | 0.0607 | -0.0146 | 0.281 | -0.227 | -0.116 | -0.752 (inactive) | 0.194 | 0.207 | 0.731 | 0.318 | 0.485 | 0.622 |
| CCOC(=O)CCN1C(=O)[C@H]2[C@H]3[C@H](O)[C@H](O)CC(=NNC(=O)OCc4ccc(OC)cc4)[C@H]3CC[C@H]2C1=O | 0.271 | 0.0811 (inactive) | -0.257 (inactive) | -0.577 (inactive) | 0.282 | -0.31 (inactive) | 0.0108 | 0.335 | 0.316 | 0.0289 | 0.14 | 0.127 | 0.0124 | -0.352 (inactive) | -0.186 | 0.071 | 0.459 | 0.449 | 0.132 | 0.747 |
| C=CC[C@@H]1C=C[C@H](ON=C2C[C@@H](O)[C@@H](O)[C@@H]3[C@@H]4C(=O)N(CC)C(=O)[C@@H]4CC[C@@H]23)[C@@H](CO)O1 | 0.245 | 0.442 (inactive) | -0.376 (inactive) | 0.445 (inactive) | -0.004 | -0.876 (inactive) | -0.0736 | 0.107 | -0.724 | -0.119 | -0.487 | -0.428 | -0.562 | -1.2 (inactive) | 0.156 | -0.653 | -0.0239 | -0.339 | 0.106 | 0.535 |
